Screens as filed in PubChem BioAssay.
ADAM17 inh = inhibitors of human ADAM17 | 0.83% of 370,000 active | inhibition, % at 6.95 µM | AID 720648 | recombinant ADAM17, EDANS/DABCYL FRET peptide cleavage;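 active = inhibition above the mean of compounds lying between control limits plus 3 SD, set per campaign, cut at about 8.5% in these data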;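 note: 0% = DMSO-only wells as the low control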
ADAM10 inh = inhibitors of human ADAM10; 0.62% of 370,000 active; recombinant ADAM10, EDANS/DABCYL FRET peptide cleavage, 3 h; O14672; inhibition, % at 7 µM;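 active = inhibition above a per-campaign cutoff equal to the mean of compounds falling between control-based bounds plus 3 SD, cut at about 20% in these data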;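 note: 0% = DMSO wells while the 100% control is not disclosed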
PLC-gamma1 inh = blocks human PLC-gamma1 enzyme activity | purified PLC-gamma1, fluorogenic substrate, fluorescence | inhibition, % at 12.2 µM | 0.84% of 370,000 active | AID 720700; in the data active = inhibition above about 9.5%
KLK7 zymogen act = activators of human kallikrein-7 zymogen. P49862. activation, % at 7 µM. 0.9% of 370,000 active. purified proKLK7, EDANS-DABCYL substrate fluorescence; 100% is mature enzyme control, 0% vehicle;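 active = activation above the mean of all tested compounds plus 3 SD, computed per campaign excluding outliers beyond control limits, cut at about 13% in these data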
PLC-beta3 inh = inhibitors of human phospholipase C beta3; Q01970; Purified PLC-beta3, fluorogenic substrate, fluorescence; inhibition, % at 12.2 µM; 0.18% of 370,000 active; in the data active = inhibition above about 11%;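 note: 0% = median of compound wells on plate and 100% = full blocker control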
KLK7 act conf = confirmation of human kallikrein-7 zymogen activators; shares compounds with KLK7 zymogen act; purified proKLK7, EDANS-DABCYL substrate fluorescence; scaled: vehicle 0, mature enzyme 100; activation, % at 7 µM; 68% of 3,200 active;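 active = activation, as change over the incubation, above the mean of all tested compounds plus 3 SD, cut at about 13% in these data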
EDANS interfere = counter-screen for kallikrein-7 activators: EDANS-DABCYL optical interference; shares compounds with KLK7 zymogen act; EDANS-DABCYL substrate fluorescence interference, no enzyme, 4 h; solvent 0%, active enzyme control 100%; 80% of 3,200 active; AID 686952; activation, % at 7 µM;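 active = activation above the all-compound mean plus 3 SD, ignoring values outside control-based bounds, cut at about 4.8% in these data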;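 note: value is the 4 h activation minus the activation read at time zero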
K7 EDANS ctr = EDANS fluorescence interference in dose response, no enzyme; EC50, µM; shares compounds with KLK7 zymogen act; EDANS-DABCYL peptide fluorescence interference; AID 720493; 20% of 250 active;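 active = compounds that raise the fluorescence signal in this interference counterscreen, with EC50 at or below 10 µM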;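 note: intact quenched peptide substrate alone read at 355 nm excitation and 520 nm emission; signal is fluorescence gain from T0 to T4 after four hours at room temperature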
The depositor's hits bear a star; i = inactive; / = not tested or not shown. An excerpt weighted towards active compounds, which were near 2.9% of everything screened.

SMILES	ADAM17 inh	ADAM10 inh	PLC-gamma1 inh	KLK7 zymogen act	PLC-beta3 inh	KLK7 act conf	EDANS interfere	others
Cc1c(Cl)cccc1N1C(=O)CC(N(O)c2ccccc2)C1=O (stereo not drawn)	-6	-10	-3	759*	-5	676*	671*
O=C(OCc1cn(Cc2ccccc2C(F)(F)F)nn1)N1CCOCC1	0	4	3	1	3	/	/
CN1CC=C2C(C#N)=C(N)C(C#N)(C#N)C(Cc3ccccc3)C2C1 (stereo not drawn)	-176	i	-371	24*	-453	12	9.3*
CC(=O)c1cc2ccc(O)cc2oc1=O	i	i	-361	20*	-478	27*	32*
CCN(CC)c1nc2ccccc2nc1C(C#N)C(=O)NCCCOC (stereo not drawn)	-194	i	-355	14*	-438	33*	37*
CC1CCN(C(=O)c2ccccc2SCC(=O)NCC2CCCCC2)CC1	-1	-13	5	0	-9	/	/
CC(=O)OC12CCCN(C1)/C(=C/c1ccc(Cl)cc1)C2 (stereo not drawn)	-7	-15	3	0	-3	/	/
CCOC(=O)N1CCC(NC(=O)CS(=O)(=O)Cc2nc(-c3cccc(OC)c3)oc2C)CC1	0	-1	1	0	3	/	/
CCOC(=O)c1c(-c2ccccc2)oc2ccc(OCC(=O)NNC(=O)CCCC(=O)O)cc12	-434	i	i	13*	i	-24	-37
CNC(=O)c1ccc(Nc2nnc(-c3ccc(C(N)=O)cc3)c3ccccc23)cc1	1	2	-213	133*	-302	7	108*
Cc1ccc(-n2[nH]c(C)c(C=Nc3ccc4[nH]c(=O)[nH]c4c3)c2=O)cc1	-6	-17	-4	379*	-5	443*	407*
Cn1c(N)c(C(=O)COC(=O)c2cc(-c3ccco3)nc3ccccc23)c(=O)n(C)c1=O	4	-16	-14	0	-22	/	/
c1ccc(CNC2CCC23CCC(c2ccccc2)CC3)cc1 (stereo not drawn)	1	6	3	0	3	/	/
CCc1ccc(CCNC(=O)OC2CC3CC2[C@H]2CCCCN2[C@H]3C)cc1 (stereo partly drawn)	-1	-6	-1	0	1	/	/
COC(=O)c1cc2nc(-c3ccccc3)cc(C)n2n1	-63	-191	-440	5	i	/	/
COc1ccc(-c2ccnc3ncnn23)cc1	i	i	-393	33*	i	27*	35*
O=C(O)/C=C\C(=O)NCc1ccccc1	-2	-4	0	0	1	/	/
Cc1oc2c(CN3CCCC3)c(O)ccc2c(=O)c1-c1ccc(Cl)cc1	-410	i	i	27*	i	40*	50*
Cc1ccc(C2C3=C(CC(C)(C)CC3=O)N(CCN3CCOCC3)C3=C2C(=O)CC(C)(C)C3)cc1	-194	-498	-347	17*	-401	8	10*
O=C(COC(=O)c1ccccc1NCCO)NNC(=O)c1cccs1	-479	i	i	38*	i	35*	37*
COc1ccc(C2=Nc3ccc(C)cc3C(c3ccccc3)N2CC(=O)NN)cc1 (stereo not drawn)	-3	-1	-8	0	-4	/	/
O=C(Oc1ccc(C(=S)N2CCOCC2)cc1)c1ccc(Br)cc1	1	4	0	0	-1	/	/
CN(C)Cc1c(O)ccc2c3c(c(=O)oc12)CCCCC3	i	i	i	48*	i	57*	78*
Nn1c(SCC(=O)N2CCOCC2)nnc1-c1cc(-c2ccc(F)cc2)n[nH]1	5	2	0	0	4	/	/
O=C1c2ccc(Oc3ccc([N+](=O)[O-])cc3)cc2C(=O)N1CCO	-3	7	3	0	2	/	/
SMILES	ADAM17 inh	ADAM10 inh	PLC-gamma1 inh	KLK7 zymogen act	PLC-beta3 inh	KLK7 act conf	EDANS interfere	others
CC(=O)Cn1c(N2CCC(Cc3ccccc3)CC2)nc2c1c(=O)[nH]c(=O)n2C	0	1	-1	0	1	/	/
CC(C)C[C@H](NC(=O)c1nc[nH]c1C(=O)N[C@@H](CC(C)C)C(=O)OCc1ccccc1)C(=O)OCc1ccccc1	2	8	2	0	4	/	/
Cc1cc(NCCO)c2cc(O)ccc2n1	i	i	i	81*	i	64*	69*
O=C1CCCC2=C1C(c1ccc(O)cc1)c1c(ccc3ccccc13)N2 (stereo not drawn)	-444	i	i	20*	i	-38	-36
CC1CC(=O)N(CCc2ccccc2)C(=O)C1	-4	-8	4	0	5	/	/
CCOCCCn1c(=NC(=O)c2ccco2)c(C(=O)OCC)cc2c(=O)n3cccc(C)c3nc21	i	i	-336	39*	-364	23*	9.2*	K7 EDANS ctr=i
CCOC(=O)CCN(c1ccccc1)S(=O)(=O)c1ccc(-c2ccc(=O)[nH]n2)s1	-3	-3	0	0	-2	/	/
O=C(Nc1ccc2oc(=O)c(C(=O)O)cc2c1)Oc1ccccc1	-56	-208	-251	100*	-342	187*	181*
COC(CNC(=O)[C@H](Cc1c[nH]c2ccccc12)NC1(C(=O)NC(c2ccccc2)c2ccccc2)CCCCC1)OC	3	7	-1	/	-1	/	/
Cc1c(CCC(=O)NC2CC2)c(=O)oc2cc(O)ccc12	i	i	i	86*	i	62*	73*
CNc1oc(/C=C/c2ccccc2)nc1C#N	i	i	i	80*	i	64*	68*
c1ccc2c(N3CCCCC3)nc(N3CCCC3)nc2c1	-8	-17	-7	-2	-10	/	/
N=c1oc2cc(O)ccc2cc1C(=O)Nc1nc2ccccc2s1	i	i	i	55*	i	67*	73*
COc1cc2c(c(OC)c1)[C@H](/C=C/c1ccccc1)[C@@H]([C@H](O)CO)OC2	0	-3	-1	0	-1	/	/
CC1(C)Oc2cc3oc(=O)ccc3c3c2C2C1CCC(C)(O3)C2O (stereo not drawn)	-200	i	i	16*	i	24*	31*
CC(=O)Nc1cccc(-c2nnc(-c3ccc(C)cc3)o2)c1	-10	-14	-2	1	-3	/	/
Cc1ccc(O)c(C(C)c2c[nH]c3ccccc23)c1 (stereo not drawn)	2	5	-1	0	-1	/	/
CCCCCCCCN1CCS(=O)(=O)N(Cc2ccccc2)C(C(=O)OC)C1 (stereo not drawn)	5	7	0	0	2	/	/
CCOc1cc(/C=N/NS(=O)(=O)c2ccccc2)ccc1OS(=O)(=O)c1ccc(C)cc1	3	11	2	0	2	/	/
CC(=O)Oc1ccc2cc(-c3cccnc3)c(=O)oc2c1	i	i	i	266*	i	72*	72*
